# Results reported in paper PMC5540273 (PLoS ONE, 2017).
# Tests used:
# Conditions in all cases: concentration: 1 μM,replicates: in singlicate; n = 1
# [1] = system: FYN
# [2] = system: GAK
# [3] = system: T1, GCN2(Kin.Dom.2,S808G)
# T1 construct: gene EIF2AK4
# [4] = system: GRK1
# [5] = system: T2, GRK2
# T2 construct: gene ADRBK1
# [6] = system: T3, GRK3
# T3 construct: gene ADRBK2
# [7] = system: GRK4
# [8] = system: GRK7
# [9] = system: GSK3A
# [10] = system: GSK3B
# 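Note: KINOMEscan kinase panel screen.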
SMILES,%Inh [1] [%],%Inh [2] [%],%Inh [3] [%],%Inh [4] [%],%Inh [5] [%],%Inh [6] [%],%Inh [7] [%],%Inh [8] [%],%Inh [9] [%],%Inh [10] [%]
Cl.Cl.Nc1nc(-c2ccc3c(N)n[nH]c3c2)cc(N2CCCC(NC(=O)c3ccccc3)C2)n1 (centres unmarked) [GSK2286775],34,2,0,0,0,19,55,0,0,15
Cc1n[nH]c2ccc(-c3cc(OC[C@@H](N)Cc4ccccc4)cnc3-c3ccoc3)cc12.O=C(O)C(F)(F)F.O=C(O)C(F)(F)F [GSK507358],12,82,0,0,0,21,34,0,80,49
Cc1ccc2c(-c3ccncc3)c(-c3ccc(F)cc3)nn2c1.Cl [GW461484],26,84,28,0,0,0,0,66,26,16
CCN(CC)CCOc1ccc(Nc2ncc3cc(-c4c(Cl)cccc4Cl)c(=O)n(C)c3n2)cc1 [SB-601273],100,97,100,6,29,57,0,0,17,0
O=C(NCCNc1ccnc(NCc2ccc(F)cc2)n1)c1cc2ccccc2s1 [GSK1379944],17,33,6,0,0,34,0,0,6,78
C=CC(=O)Nc1cc2c(Nc3ccc(F)c(Cl)c3)ncnc2cc1OCCCN1CCOCC1 [GW781483],0,66,–,0,19,3,39,0,0,0
Cl.Cl.NC[C@H](Cc1ccc(C(F)(F)F)cc1)NC(=O)c1cc(Br)c(-c2ccnc3[nH]ccc23)s1 [GSK1487252],15,0,4,93.7,35,75,8,95.3,0,18
CN(C)CC(O)COc1ccc(Nc2nccc(-c3cnn4nc(N5CCOCC5)ccc34)n2)cc1 (centres unmarked) [GW767488],15,75,56,23,0,0,81,37,4,61
COc1ccc(C[C@@H](CN)NC(=O)c2cc(Br)c(-c3ccnc4[nH]ccc34)s2)cc1.Cl.Cl [GSK1389063],0,56,40,99.8,67,96,39,98.8,0,8
NC(=O)c1cc(-c2ccccc2)cc2c(C3CCNCC3)c[nH]c12 [GSK301362],21,15,38,0,0,0,2,0,0,14
Cc1occc1-c1nc(N)c(OC[C@@H](N)Cc2c[nH]c3ccccc23)cc1-c1cc2c(C)n[nH]c2cn1 [GSK1660450],87,87,0,74,0,0,49,87,95.7,97.9
C[C@H]1Oc2cc(cnc2N)-c2c(nn(C)c2C#N)CN(C)C(=O)c2ccc(F)cc21,19,25,0,95.8,2,0,0,94.3,21,0
C[C@@H]1CCN(C(=O)CC#N)C[C@@H]1N(C)c1ncnc2[nH]ccc12,8,19,0,15,0,0,0,25,0,0
CC(C)Nc1cc(-c2ccc3c(N)n[nH]c3c2)nc(N)n1 [GSK2221681],33,0,0,0,0,0,34,0,0,4
CN(C)CCOc1ccc(-c2cc(-c3c[nH]nc3-c3ccccn3)ccn2)cc1 [GW835314],15,75,0,17,0,12,3,0,0,7
Nc1nc(Nc2ccccc2)cc(-c2ccc3c(N)n[nH]c3c2)n1 [GSK2225749],12,63,0,0,74,0,73,0,0,0
CCn1c(-c2nonc2N)nc2c(C#CC(C)(C)O)nc(OCCN)cc21.Cl.Cl [GSK902056],0,9,9,19,0,39,14,0,63,36
Cl.Cl.NC[C@H](CC1CCCCC1)NC(=O)c1cc(Br)c(-c2ccnc3[nH]ccc23)s1 [GSK1581427],25,71,0,90.2,0,44,88,90,0,13
CCN(CC)CCCCNc1ncc2cc(-c3c(Cl)cccc3Cl)c(NC(=O)NC(C)(C)C)nc2n1,87,42,53,12,22,28,7,0,0,26
C[C@@H](Oc1cc(-c2cnn(C3CCNCC3)c2)cnc1N)c1c(Cl)ccc(F)c1Cl,15,2,0,15,16,0,10,0,68,36
Cc1cc2cn[nH]c2cc1-c1cccc2c(N)c(C(N)=O)nnc12,20,34,0,23,1,27,28,0,0,23
Cc1ccc(-n2nc(C(C)(C)C)cc2NC(=O)Nc2ccc(OCCN3CCOCC3)c3ccccc23)cc1 [GW839464],0,0,0,0,5,0,16,0,29,0
Cl.Oc1cc(-c2nc(-c3ccccc3)[nH]c2-c2ccncc2)ccc1Cl [SB-386023],40,43,20,2,0,0,20,7,17,40
CNC(=O)c1ccccc1Sc1ccc2c(/C=C/c3ccccn3)n[nH]c2c1,14,10,0,25,22,44,11,0,0,9
O=C(NCCCN1CCOC1=O)c1cnc(NCc2cc(Cl)ccc2Cl)nc1NC1CCCC1,12,4,29,22,0,0,2,0,10,0
Cc1cc(C(=O)Nc2ccc(Oc3ccc4nc(NC(=O)C5CC5)cn4n3)cc2)nn1-c1ccccc1,13,6,0,0,0,0,6,0,0,0
CC(C)N1C(=O)Cc2cc(Nc3ncc(C(F)(F)F)c(NCc4cccc(S(C)(=O)=O)c4)n3)ccc21,4,14,17,25,0,4,28,10,47,0
